PLCg1 inh: blocks human PLC-gamma1 enzyme activity; P19174; purified PLC-gamma1, fluorogenic substrate, fluorescence; inhibition, % at 12.2 µM; hit rate 0.84% among 370,000; AID 720700; in the data active = inhibition above about 9.5%
PLCb3 inh: PLC-beta3 (human) inhibition, primary screen | Q01970 | Purified PLC-beta3, fluorogenic substrate, fluorescence | inhibition, % at 12.2 µM | hit rate 0.18% among 370,000;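 also: 0% = median of compound wells on plate and 100% = full blocker control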
Target sequence (Q01970 whole entry, looked up): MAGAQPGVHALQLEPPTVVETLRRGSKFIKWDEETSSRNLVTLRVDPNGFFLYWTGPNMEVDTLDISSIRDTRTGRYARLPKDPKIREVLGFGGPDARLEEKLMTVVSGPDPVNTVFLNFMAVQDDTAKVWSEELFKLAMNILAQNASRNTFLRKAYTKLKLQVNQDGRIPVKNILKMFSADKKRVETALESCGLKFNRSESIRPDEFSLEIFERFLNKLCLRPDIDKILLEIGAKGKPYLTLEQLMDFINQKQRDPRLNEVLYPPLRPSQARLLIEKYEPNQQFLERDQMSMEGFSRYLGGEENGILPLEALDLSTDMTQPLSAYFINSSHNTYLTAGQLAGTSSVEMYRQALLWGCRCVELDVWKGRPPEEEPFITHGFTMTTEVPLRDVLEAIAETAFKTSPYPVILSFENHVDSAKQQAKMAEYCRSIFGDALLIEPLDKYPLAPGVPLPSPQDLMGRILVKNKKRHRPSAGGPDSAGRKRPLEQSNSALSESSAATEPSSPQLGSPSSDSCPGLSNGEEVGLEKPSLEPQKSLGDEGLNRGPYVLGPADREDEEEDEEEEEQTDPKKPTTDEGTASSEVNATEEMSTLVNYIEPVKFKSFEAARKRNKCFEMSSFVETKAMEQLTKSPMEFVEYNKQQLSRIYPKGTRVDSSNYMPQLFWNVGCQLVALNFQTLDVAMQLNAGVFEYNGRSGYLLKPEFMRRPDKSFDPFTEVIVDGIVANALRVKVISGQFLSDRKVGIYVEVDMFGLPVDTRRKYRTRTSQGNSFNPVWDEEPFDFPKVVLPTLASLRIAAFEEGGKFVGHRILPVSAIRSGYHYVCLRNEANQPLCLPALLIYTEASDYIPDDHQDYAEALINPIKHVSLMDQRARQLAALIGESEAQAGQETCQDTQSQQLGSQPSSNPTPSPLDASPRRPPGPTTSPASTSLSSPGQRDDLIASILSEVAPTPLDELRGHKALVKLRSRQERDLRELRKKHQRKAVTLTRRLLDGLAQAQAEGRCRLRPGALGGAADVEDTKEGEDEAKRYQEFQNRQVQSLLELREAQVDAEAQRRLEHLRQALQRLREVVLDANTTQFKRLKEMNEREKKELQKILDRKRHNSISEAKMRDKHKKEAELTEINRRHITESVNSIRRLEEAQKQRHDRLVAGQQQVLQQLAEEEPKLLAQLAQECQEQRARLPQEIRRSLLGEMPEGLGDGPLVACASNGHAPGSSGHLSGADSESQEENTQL
ADAM17 inh: inhibitors of human ADAM17; P78536; recombinant ADAM17, EDANS/DABCYL FRET peptide cleavage; inhibition, % at 6.95 µM; hit rate 0.83% among 370,000; AID 720648;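 active = inhibition above the mean of compounds lying between control limits plus 3 SD, set per campaign, cut at about 8.5% in these data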;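 also: 0% = DMSO-only wells as the low control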
ADAM10 inh: inhibits human ADAM10 | O14672 | recombinant ADAM10, EDANS/DABCYL FRET peptide cleavage, 3 h | inhibition, % at 7 µM | hit rate 0.62% among 370,000 | AID 720582;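 active = inhibition above a per-campaign cutoff equal to the mean of compounds falling between control-based bounds plus 3 SD, cut at about 20% in these data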;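 also: 0% = DMSO wells while the 100% control is not disclosed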
proKLK7 act: activators of human kallikrein-7 zymogen; AID 652039; hit rate 0.9% among 370,000; purified proKLK7, EDANS-DABCYL substrate fluorescence; 100% is mature enzyme control, 0% vehicle; activation, % at 7 µM;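 active = activation above the mean of all tested compounds plus 3 SD, computed per campaign excluding outliers beyond control limits, cut at about 13% in these data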
PLCg1 ctr: PLC-gamma1 inhibition, counter-screen for PLC-beta3 hits; shares compounds with PLCg1 inh; purified PLC-gamma1, fluorogenic substrate, fluorescence; inhibition, % at 12.3 µM; hit rate 3.1% among 3,300; AID 743258; in the data active = inhibition above about 9.5%
PLCbeta3 conf: confirmation of human PLC-beta3 inhibitors; shares compounds with PLCg1 inh; purified PLC-beta3, fluorogenic substrate fluorescence; inhibition, % at 12.3 µM; hit rate 1% among 3,300
* = called active by the depositor; i = inactive; x = no result shown. Shown are actives, neighbours in structure and some others; about 2.9% of the full set was active somewhere. Rule as the data show it, unless noted: active = inhibition above about 11%; inactive = the rest.

SMILES	PLCg1 inh	PLCb3 inh	ADAM17 inh	ADAM10 inh	proKLK7 act	PLCg1 ctr	PLCbeta3 conf
O=C(NCc1ccccc1)c1ccc(C(=O)NCc2ccccc2)cc1	5	1	-3	-5	0	x	x
CSC(C(=O)c1cc2ccccc2o1)c1ccccc1 (stereo not drawn)	-8	-11	-1	5	0	x	x
CCOc1ccc(-c2cc(N)n(S(=O)(=O)c3ccc(OC)c(OC)c3)n2)cc1	4	11*	9	6	0	0	-7
CC(C)NC(=O)CC1C(=O)N(Cc2ccccc2)C(C)c2nc3ccccc3n21 (stereo not drawn)	13*	4	4	1	0	-2	-1
Nn1c(Cc2ccccc2F)nnc1SCn1nnc2ccccc2c1=O	11*	3	4	-1	0	-6	-1
O=C(CCCCCNC(=O)N1CCn2c1nc1ccccc12)NCc1ccc(F)cc1	11*	0	3	2	0	-5	-4
O=C(COc1ccc2c3c(c(=O)oc2c1)CCC3)N[C@@H](Cc1ccccc1)C(=O)O	-4	-6	-33	-159	0	x	x
CC(C)CC1NC(C(=O)O)Cc2c1[nH]c1ccccc21 (stereo not drawn)	-99	-114	-39	-105	7	x	x
CC(=O)Nc1nc2ncccn2c1-c1ccccc1	i	i	-203	i	10	x	x
Cc1noc(C)c1NC(=O)NC(c1ccccc1)c1ccccc1	10*	-6	-4	9	0	6	2
COc1cc(Cl)cc(C(c2c(C(=O)O)[nH]c3ccccc23)c2c(C(=O)O)[nH]c3ccccc23)c1O	11*	-9	1	-8	0	8	-13
COc1ccc(OCc2ccc(C(=O)O)cc2)cc1	9.9*	3	-1	8	0	-4	-2
COCCCNCC1C(Oc2ccc(Cl)cc2)C(=O)N1c1ccccc1C (stereo not drawn)	9.9*	-1	0	-6	0	-3	-2
CCCc1cc(NCCCN2CCOCC2)n2c(nc3ccccc32)c1C#N	-454	i	-406	i	-11	x	x
Cc1nn(-c2ccc(Cl)cc2Cl)c(=O)c2ccccc12	3	1	0	8	0	x	x
Cc1cc(NC(=O)CS(=O)(=O)c2cn(Cc3ccccc3Cl)c3ccccc23)no1	-3	-9	2	2	0	x	x
CN(C1=C(NC(=O)c2ccc(Cl)cc2)C(=O)c2ccccc2C1=O)c1ccccc1	12*	1	4	13	0	7	5
COc1ccc2c(OC)cc(=O)n(C)c2c1	13*	3	-1	1	0	-7	-5
COC(=O)[C@H]1C[C@@]2(c3ccccc3)c3ccccc3N[C@H]2N1	-3	-1	0	3	0	x	x
COc1ccc(NC(=O)CSc2nnnn2-c2ccc(OC)cc2)cc1	11*	1	5	6	0	0	2
CSCCC(NC(=O)C12CC3CC(CC(C3)C1)C2)C(=O)OCC(=O)c1ccc(C)cc1 (stereo not drawn)	11*	-25	3	2	1	-1	-3
Cc1ccccc1C(=O)NC1CCN(Cc2nnnn2C(C)(C)C)CC1	2	1	0	-10	0	x	x
CCCc1cc(=O)oc2c3c(cc(OCC(=O)NCC4CCC(C(=O)O)CC4)c12)OC(C)(C)CC3 (stereo not drawn)	-168	-229	-211	i	-2	x	x
O=C(NCCc1ccccn1)c1cccc(S(=O)(=O)N2CCCCCC2)c1	15*	14*	3	7	0	0	1
O=C(CSc1nc2ccccc2[nH]1)NCc1ccccc1	14*	-2	3	7	0	4	5
ON=C1c2ccccc2-c2ccc(F)cc21	-4	-11	0	7	0	x	x
Cc1ccccc1NC1=C/C(=N\S(=O)(=O)c2ccc(C(=O)O)cc2)c2ccccc2C1=O	25*	9	0	-6	1	20*	4
COc1ccc2c(c1)CCCN2C(=O)C1CCCN(S(=O)(=O)c2ccccc2)C1 (stereo not drawn)	1	-3	-3	-8	0	x	x

Assay outcomes (PubChem BioAssay)
